This is an account of results in paper PMC7862700, “An all-to-all approach to the identification of sequence-specific readers for epigenetic DNA modifications on cytosine”.

Test in all cases: DAPPL (digital affinity profiling via proximity ligation, sequencing); 10 mM Tris-HCl pH 7.5, 50 mM NaCl, 1 mM DTT, 4% glycerol, room temperature, 30 min; GST-TFs on glutathione beads, 16-mer random dsDNA library, 0.1% formaldehyde crosslink after washing; high values mean tight binding
Common to all, as to settings: protein: recombinant; tags: N-terminal GST; dsDNA, one strand shown

The target in one test is T1, FLI1 (Homo sapiens, UniProt Q01543 1-452).
T1 sequence: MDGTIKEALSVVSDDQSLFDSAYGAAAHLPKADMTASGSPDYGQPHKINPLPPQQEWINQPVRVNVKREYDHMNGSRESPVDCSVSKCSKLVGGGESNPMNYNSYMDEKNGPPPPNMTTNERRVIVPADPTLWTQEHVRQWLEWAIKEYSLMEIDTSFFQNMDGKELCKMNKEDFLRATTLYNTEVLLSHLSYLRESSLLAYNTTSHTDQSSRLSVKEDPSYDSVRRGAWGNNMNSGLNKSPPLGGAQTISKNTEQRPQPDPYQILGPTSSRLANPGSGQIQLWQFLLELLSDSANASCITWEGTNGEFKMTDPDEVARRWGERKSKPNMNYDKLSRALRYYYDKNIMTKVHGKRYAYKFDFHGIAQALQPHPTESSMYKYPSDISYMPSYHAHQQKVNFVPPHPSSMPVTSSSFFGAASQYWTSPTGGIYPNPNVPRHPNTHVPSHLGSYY
In a few lines:
(§1)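 Sequencing on an Illumina NextSeq500 followed washing, crosslinking with 0.1% formaldehyde, proximity ligation (BsaI/T4 ligase, 1 h, 37 °C) and PCR amplification of pools that had been incubated for 30 min at room temperature with 200 nmole of a random double-stranded 16-mer DNA library in Tris/NaCl/DTT/glycerol buffer. Each pool held DNA-barcoded human transcription factors, expressed in yeast as GST fusions and captured on glutathione beads, plus a tag-only sample. Binding signal is a hexamer's read frequency for a factor divided by its frequency in the tag-only sample.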

The target of another test is T2, ELK1 (Homo sapiens, UniProt P19419 1-428).
T2 sequence: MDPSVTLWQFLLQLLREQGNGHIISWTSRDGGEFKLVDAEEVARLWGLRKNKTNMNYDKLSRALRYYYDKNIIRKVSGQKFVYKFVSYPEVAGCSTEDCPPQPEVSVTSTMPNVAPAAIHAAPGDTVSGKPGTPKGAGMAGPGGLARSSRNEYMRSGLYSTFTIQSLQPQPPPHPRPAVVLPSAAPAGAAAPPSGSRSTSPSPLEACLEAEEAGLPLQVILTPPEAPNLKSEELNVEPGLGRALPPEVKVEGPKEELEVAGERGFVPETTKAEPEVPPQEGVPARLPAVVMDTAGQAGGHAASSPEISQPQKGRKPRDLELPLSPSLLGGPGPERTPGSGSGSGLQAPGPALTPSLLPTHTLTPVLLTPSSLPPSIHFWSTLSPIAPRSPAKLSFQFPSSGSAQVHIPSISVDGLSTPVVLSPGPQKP
In a few lines:
as §1

The target in the next test is T3, GABPA (Homo sapiens, UniProt Q06546 1-454).
T3 sequence: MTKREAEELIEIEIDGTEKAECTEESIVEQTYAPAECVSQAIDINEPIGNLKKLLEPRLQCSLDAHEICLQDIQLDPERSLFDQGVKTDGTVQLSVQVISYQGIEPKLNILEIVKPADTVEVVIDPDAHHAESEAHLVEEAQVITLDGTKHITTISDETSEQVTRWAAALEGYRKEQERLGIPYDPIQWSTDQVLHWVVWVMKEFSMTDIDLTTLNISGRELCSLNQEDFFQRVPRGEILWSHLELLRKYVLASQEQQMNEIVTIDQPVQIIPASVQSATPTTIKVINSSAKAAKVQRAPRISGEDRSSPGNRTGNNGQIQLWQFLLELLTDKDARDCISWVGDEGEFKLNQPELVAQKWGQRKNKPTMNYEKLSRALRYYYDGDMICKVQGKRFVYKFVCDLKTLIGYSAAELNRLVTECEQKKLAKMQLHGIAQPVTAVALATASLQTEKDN
A digest of the protocol: as §1

The target in another test is T4, ERG (Homo sapiens, UniProt P11308 1-479).
T4 sequence: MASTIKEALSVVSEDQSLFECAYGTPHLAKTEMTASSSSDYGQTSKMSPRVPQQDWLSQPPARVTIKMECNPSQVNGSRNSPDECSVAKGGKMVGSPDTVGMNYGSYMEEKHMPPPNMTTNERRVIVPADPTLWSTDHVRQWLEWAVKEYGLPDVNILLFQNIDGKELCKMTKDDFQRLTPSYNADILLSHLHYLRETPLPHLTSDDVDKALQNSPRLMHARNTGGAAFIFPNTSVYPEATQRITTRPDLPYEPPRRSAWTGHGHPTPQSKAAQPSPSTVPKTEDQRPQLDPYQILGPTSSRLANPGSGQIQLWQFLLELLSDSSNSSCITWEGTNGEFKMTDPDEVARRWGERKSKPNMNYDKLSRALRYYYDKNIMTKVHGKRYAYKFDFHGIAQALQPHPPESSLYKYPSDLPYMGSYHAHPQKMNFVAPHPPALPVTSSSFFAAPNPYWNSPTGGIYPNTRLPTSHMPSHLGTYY
A digest of the protocol: as §1

The target in another test is ELF1 (Homo sapiens, UniProt P32519 1-619). In a few lines: as §1
The next test has as its target T5, EHF (Homo sapiens, UniProt Q9NZC4 1-300).
T5 sequence: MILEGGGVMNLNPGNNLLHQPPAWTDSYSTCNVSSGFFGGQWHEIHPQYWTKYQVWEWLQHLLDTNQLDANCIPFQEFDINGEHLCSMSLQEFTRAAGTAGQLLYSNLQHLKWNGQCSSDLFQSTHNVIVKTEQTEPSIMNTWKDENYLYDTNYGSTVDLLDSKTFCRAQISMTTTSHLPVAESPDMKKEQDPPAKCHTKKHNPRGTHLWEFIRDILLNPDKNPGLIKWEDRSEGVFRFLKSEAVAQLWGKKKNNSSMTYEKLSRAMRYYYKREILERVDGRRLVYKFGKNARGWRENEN
In a few lines:
as §1

In another test the target is SPI1 (Homo sapiens, UniProt P17947 1-270). In a few lines: as §1
For another test, the target named is SPIB (Homo sapiens, UniProt Q01892 1-262). A digest of the protocol:
as §1

For another test, the target named is T6, ELK3 (Homo sapiens, UniProt P41970 1-407).
T6 sequence: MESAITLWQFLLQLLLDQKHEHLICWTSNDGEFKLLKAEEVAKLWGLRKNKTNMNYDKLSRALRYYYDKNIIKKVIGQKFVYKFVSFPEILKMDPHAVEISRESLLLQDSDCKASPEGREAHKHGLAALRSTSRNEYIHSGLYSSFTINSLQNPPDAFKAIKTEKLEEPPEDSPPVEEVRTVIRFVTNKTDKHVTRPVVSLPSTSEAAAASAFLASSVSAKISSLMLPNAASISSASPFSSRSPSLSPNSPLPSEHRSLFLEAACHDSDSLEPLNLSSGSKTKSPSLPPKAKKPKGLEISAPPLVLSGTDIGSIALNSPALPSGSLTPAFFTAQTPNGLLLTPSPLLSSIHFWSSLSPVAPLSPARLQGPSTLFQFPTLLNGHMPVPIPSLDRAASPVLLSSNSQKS
In a few lines:
as §1

Chain of ELF1 (P32519 whole entry): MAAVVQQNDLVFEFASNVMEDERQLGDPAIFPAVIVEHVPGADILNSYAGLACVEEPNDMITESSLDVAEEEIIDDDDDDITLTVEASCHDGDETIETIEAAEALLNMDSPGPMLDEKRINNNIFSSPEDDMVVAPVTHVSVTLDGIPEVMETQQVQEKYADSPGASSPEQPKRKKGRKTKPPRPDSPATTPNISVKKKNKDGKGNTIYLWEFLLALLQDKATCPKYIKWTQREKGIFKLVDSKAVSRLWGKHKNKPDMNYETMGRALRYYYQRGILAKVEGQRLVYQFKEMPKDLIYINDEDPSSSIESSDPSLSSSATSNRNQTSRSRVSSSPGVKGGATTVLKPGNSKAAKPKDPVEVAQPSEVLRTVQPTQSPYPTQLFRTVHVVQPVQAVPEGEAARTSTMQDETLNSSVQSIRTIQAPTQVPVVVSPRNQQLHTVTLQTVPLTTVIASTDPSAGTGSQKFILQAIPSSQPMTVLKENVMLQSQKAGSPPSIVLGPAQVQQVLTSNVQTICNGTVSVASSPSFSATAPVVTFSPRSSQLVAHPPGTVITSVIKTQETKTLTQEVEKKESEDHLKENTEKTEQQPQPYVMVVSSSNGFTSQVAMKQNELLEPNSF
Chain of SPIB (Q01892 whole entry): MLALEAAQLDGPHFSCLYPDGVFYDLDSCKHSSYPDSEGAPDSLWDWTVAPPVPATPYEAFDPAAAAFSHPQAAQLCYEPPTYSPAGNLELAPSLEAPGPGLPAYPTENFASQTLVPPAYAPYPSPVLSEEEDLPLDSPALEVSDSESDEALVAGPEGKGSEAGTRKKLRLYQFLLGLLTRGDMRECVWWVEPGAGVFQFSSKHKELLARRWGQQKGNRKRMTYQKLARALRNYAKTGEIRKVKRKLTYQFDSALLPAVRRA

For ACTACT, the binding signal in the test with FLI1 was 1.28 fold enrichment (6-mer frequency, TF over GST control); with ELK1, 1.25 fold enrichment (6-mer frequency, TF over GST control); with GABPA it was 1.28 fold enrichment (6-mer frequency, TF over GST control); with ERG, 1.28 fold enrichment (6-mer frequency, TF over GST control); with ELF1 it was 1.32 fold enrichment (6-mer frequency, TF over GST control); in the test with EHF, 1.34 fold enrichment (6-mer frequency, TF over GST control). In addition, the binding signal in the test with SPI1 is 1.29 fold enrichment (6-mer frequency, TF over GST control); with SPIB, 1.34 fold enrichment (6-mer frequency, TF over GST control); with ELK3 it was 1.31 fold enrichment (6-mer frequency, TF over GST control).

With TCCATA, the binding signal was 1.33 fold enrichment (6-mer frequency, TF over GST control) in the test with FLI1; 1.3 fold enrichment (6-mer frequency, TF over GST control) with ELK1; 1.18 fold enrichment (6-mer frequency, TF over GST control) with GABPA; 1.25 fold enrichment (6-mer frequency, TF over GST control) with ERG; 1.23 fold enrichment (6-mer frequency, TF over GST control) in the test with ELF1; 1.24 fold enrichment (6-mer frequency, TF over GST control) with EHF. In addition, the binding signal with SPI1 is 1.18 fold enrichment (6-mer frequency, TF over GST control); with SPIB it was 1.21 fold enrichment (6-mer frequency, TF over GST control); with ELK3, 1.35 fold enrichment (6-mer frequency, TF over GST control).

Take TCTTTA: the binding signal in the test with FLI1 was 1.22 fold enrichment (6-mer frequency, TF over GST control); in the test with ELK1, 1.25 fold enrichment (6-mer frequency, TF over GST control); with GABPA it was 1.33 fold enrichment (6-mer frequency, TF over GST control); with ERG, 1.29 fold enrichment (6-mer frequency, TF over GST control); in the test with ELF1, 1.31 fold enrichment (6-mer frequency, TF over GST control); in the test with EHF it was 1.25 fold enrichment (6-mer frequency, TF over GST control). In addition, the binding signal is 1.32 fold enrichment (6-mer frequency, TF over GST control) with SPI1; 1.21 fold enrichment (6-mer frequency, TF over GST control) with SPIB; 1.27 fold enrichment (6-mer frequency, TF over GST control) in the test with ELK3.

AATACG: the binding signal in the test with FLI1 was 1.11 fold enrichment (6-mer frequency, TF over GST control); in the test with ELK1, 1.19 fold enrichment (6-mer frequency, TF over GST control); with GABPA it was 1.24 fold enrichment (6-mer frequency, TF over GST control); in the test with ERG it was 1.22 fold enrichment (6-mer frequency, TF over GST control); in the test with ELF1 it was 1.12 fold enrichment (6-mer frequency, TF over GST control); in the test with EHF it was 1.18 fold enrichment (6-mer frequency, TF over GST control). The binding signal with SPI1 was 1.32 fold enrichment (6-mer frequency, TF over GST control); with SPIB, 1.25 fold enrichment (6-mer frequency, TF over GST control); in the test with ELK3 it was 1.26 fold enrichment (6-mer frequency, TF over GST control).

Regarding CGATTG, the binding signal with FLI1 is 1.22 fold enrichment (6-mer frequency, TF over GST control); in the test with ELK1, 1.29 fold enrichment (6-mer frequency, TF over GST control); in the test with GABPA, 1.24 fold enrichment (6-mer frequency, TF over GST control); with ERG it was 1.26 fold enrichment (6-mer frequency, TF over GST control); with ELF1, 1.24 fold enrichment (6-mer frequency, TF over GST control); with EHF, 1.1 fold enrichment (6-mer frequency, TF over GST control). The binding signal with SPI1 was 1.22 fold enrichment (6-mer frequency, TF over GST control); in the test with SPIB, 1.19 fold enrichment (6-mer frequency, TF over GST control); in the test with ELK3 it was 1.24 fold enrichment (6-mer frequency, TF over GST control).

For the sequence TAGTGG, the binding signal with FLI1 is 1.18 fold enrichment (6-mer frequency, TF over GST control); in the test with ELK1, 1.19 fold enrichment (6-mer frequency, TF over GST control); with GABPA, 1.25 fold enrichment (6-mer frequency, TF over GST control); in the test with ERG, 1.07 fold enrichment (6-mer frequency, TF over GST control); with ELF1 it was 1.28 fold enrichment (6-mer frequency, TF over GST control); with EHF, 1.32 fold enrichment (6-mer frequency, TF over GST control). In addition, the binding signal in the test with SPI1 was 1.19 fold enrichment (6-mer frequency, TF over GST control); with SPIB, 1.34 fold enrichment (6-mer frequency, TF over GST control); in the test with ELK3, 1.4 fold enrichment (6-mer frequency, TF over GST control).

With TACCCG, the binding signal with FLI1 is 1.42 fold enrichment (6-mer frequency, TF over GST control); in the test with ELK1, 1.35 fold enrichment (6-mer frequency, TF over GST control); with GABPA, 1.51 fold enrichment (6-mer frequency, TF over GST control); with ERG it was 1.57 fold enrichment (6-mer frequency, TF over GST control); with ELF1, 1.52 fold enrichment (6-mer frequency, TF over GST control); with EHF, 1.58 fold enrichment (6-mer frequency, TF over GST control). The binding signal with SPI1 was 1.42 fold enrichment (6-mer frequency, TF over GST control); in the test with SPIB it was 1.52 fold enrichment (6-mer frequency, TF over GST control); with ELK3, 1.37 fold enrichment (6-mer frequency, TF over GST control).

Consider TCCCAC, for which the binding signal was 1.31 fold enrichment (6-mer frequency, TF over GST control) with FLI1; 1.42 fold enrichment (6-mer frequency, TF over GST control) with ELK1; 1.36 fold enrichment (6-mer frequency, TF over GST control) in the test with GABPA; 1.37 fold enrichment (6-mer frequency, TF over GST control) with ERG; 1.47 fold enrichment (6-mer frequency, TF over GST control) with ELF1; 1.38 fold enrichment (6-mer frequency, TF over GST control) in the test with EHF. Further, the binding signal with SPI1 was 1.34 fold enrichment (6-mer frequency, TF over GST control); in the test with SPIB, 1.26 fold enrichment (6-mer frequency, TF over GST control); with ELK3 it was 1.27 fold enrichment (6-mer frequency, TF over GST control).
